Measured values: the OligoGym collection

Molecular target: SMCR7L
Test: pooled miR-30 sensor sort-seq; sequence = guide strand
Settings: shRNA
Note: reference of the scale not given here.

Sequence | sensor-assay potency score (higher = more potent)
TTGTCTGTCTGACCCCTGCAGC | -0.951
TTGCTCTAAGGCCACATCCTAG | -1.5
TAAGTAGCTGATAAGTCCCCTC | -0.665
TTCTCCTGCAGGGACATGCGGA | -1.36
TTGCATTCAGCTTATCCTGTGT | 0.0334
TGACTTCTTCAAGTCTACCTGG | -0.253
TTAAACATTCCTCCCCACCTTC | -0.361
TACATTGCAATAAATACTGCAA | 0.27
AAACATGCTATCACAGCTCTTC | 0.268
TAGCCAAGTGTATCTAACGGAG | -1.24
TATGTCCACAGCAGCTTGCTTG | -1.35
TTCTACTCCAGGAACCGTGGTC | 0.223

Molecular target: SMYD2
Test: as above
Settings: shRNA

Sequence | sensor-assay potency score (higher = more potent)
TACAGGAGATCAATATAGCTGG | -0.203
TTTTCTGTCCATATTGCAGGGC | -0.2
TTTGCCGTGAGCTACTTCCATG | -1.61
TAGGTCACAATGACATTGGGGC | 0.446
TTACTGTCCTCAAACACAGAGC | -0.927
TAACATATGAAACCATGCCATT | -1.62
TTAACCGGTCATTTCTATCTTC | 0.511
TACAGCTCTGACTTCTGCCAGG | -0.948
TTATCCTTGTCCTTGGTGGTAC | -0.716
TTAAGGTTTCTGAACTAAGTGT | -0.419
TAGTCTTACAGTCTCCGAGGGA | -0.703
TTGACCGTGAGCACGTAGGCAT | -0.166
